Screening data as filed in PubChem BioAssay.
Rows were chosen to be rich in hits. Some 5.1% of all compounds tested hit in one or more screens of this group.
TMEM16A act: activates or potentiates the mouse TMEM16A chloride channel; Q8BHY3; B-score at 10 µM; AID 623877; HEK293 TMEM16A/YFP-H148Q/I152L, iodide quench fluorescence; hits give low values; actives 0.3% (n = 340,000);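 active means fluorescence-ratio B-score plate-corrected deviation score at least 3 library SD below zero, with starting fluorescence score within 5 deviations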;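 further: channel opened by trigger with iodide after compound preincubation; score built on the fluorescence ratio of max minus min over baseline; more negative score means more quench and so TMEM16A activation or potentiation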
GRIN3A LBD mod: modulators (binders) of human NR3A ligand-binding domain | NR3A LBD differential scanning fluorimetry, Tm shift; 0% = protein alone, 100% = glycine-bound protein | Tm shift relative to glycine control, % at 25 µM | actives 2.5% (n = 340,000);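 active means melting temperature shift of at least 10% of the positive control shift, at one fixed dose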
CRFBP-R2 agonist: agonists of human CRF-binding protein/CRF-R2 receptor complex; HEK293 CRF-R2/CRF-BP, calcium dye fluorescence (FLIPR); percent of saturating CRF peptide response; activation, % at 13.2 µM; actives 0.46% (n = 350,000); AID 588473;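 active means activation of at least 50%, plus an integration ratio under a set limit after plate pattern correction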;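 further: plate controls were neutral control wells without compound for no effect and CRF at EC100 for full effect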
ANO1 block: blocks the mouse calcium-activated chloride channel TMEM16A; HEK293 TMEM16A/YFP iodide influx fluorescence, ionomycin; actives 1.2% (n = 310,000); normalized B-score (activity score, 25-100; higher = stronger inhibition) at 10 µM; AID 588511;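 active means ratio plate-corrected score three or more library SD toward inhibition, starting fluorescence score within five deviations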;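 further: score derived from kinetic fluorescence span divided by baseline fluorescence per well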
CRFBP-R2 block: antagonists of CRF-binding protein/CRF-R2 receptor complex. HEK293 CRF-R2/CRF-BP, CRF-induced calcium fluorescence. inhibition, % at 11.8 µM. actives 0.59% (n = 350,000). AID 588475;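 active means inhibition of the ligand-induced calcium signal above about 50% at the single tested concentration, limit read from the data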
MPTP block: inhibitors of mitochondrial permeability transition pore; isolated mouse mitochondria, Ca2+ swelling absorbance, 30 min; inhibition, % at 10 µM; actives 1.4% (n = 360,000); AID 602449;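 active means inhibition of 50% or more, scaled per plate between neutral and stimulator controls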;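 further: 0% = DMSO wells given calcium and 100% = 1 mM EGTA wells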
MPTP counter: Rhodamine 123 counter-screen of mitochondrial pore hits; shares compounds with MPTP block; isolated mitochondria, membrane potential, Rhodamine 123 fluorescence; actives 78% (n = 5,000); inhibition, % at 10 µM; in the data active means inhibition above about 22%;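 further: 0% = DMSO vehicle and 100% = positive control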
MPTP swell DR: dose response confirmation of mitochondrial permeability transition pore inhibitors | AID 651561 | shares compounds with MPTP block | actives 58% (n = 780) | isolated mitochondria swelling, absorbance | IC50, µM; in the data active means IC50 below about 20 µM
MPTP cs DR: MPTP inhibitor counter-screen activity, dose response | shares compounds with MPTP block | isolated mitochondria counterscreen, fluorescence read-out | AID 651564 | IC50, µM | actives 49% (n = 780); in the data active means IC50 below about 80 µM
Active calls of the source: *; i = inactive; . = no result given; ! = a repeat was not active.

SMILES | TMEM16A act | GRIN3A LBD mod | CRFBP-R2 agonist | ANO1 block | CRFBP-R2 block | MPTP block | MPTP counter | others
CC(=O)Nc1ccc(S(=O)(=O)N(C)CC(=O)N/N=C/c2ccncc2)cc1 | i | 2 | 0 | i | -3 | -1 | .
COc1ccc(Nc2nc(N)c([N+](=O)[O-])c(NCCO)n2)cc1 | i | 1 | 0 | i | -27 | 0 | .
NCCCn1c(C(=O)c2ccc(Cl)cc2)c2ccc(C(F)(F)F)cc2[n+]1[O-] | i | 1 | 0 | i | -22 | 65* | -18 | MPTP swell DR=8.7*;MPTP cs DR=>80
COc1cccc(NC(=O)Nc2ccc(C)c(Cl)c2)c1 | i | 34* | 0 | i | 13 | 80* | 90*
C=CCOc1ccc(C2C(C(=O)c3cccs3)=C(O)C(=O)N2c2nnc(C)s2)cc1 (stereo unspecified) | i | -5 | 27 | i | 10 | -1 | .
N#CCC(=O)Nc1ccc(C(=O)NNC(=O)c2ccccc2-n2cccc2)cc1 | i | -2 | 2 | . | 1 | -1 | .
CC1CCCCN1C(=O)c1cc(-c2ccc3c(c2)OCO3)on1 (stereo unspecified) | i | -2 | 1 | i | -4 | 0 | .
Cn1c(=O)n(C)c2cc([N+](=O)[O-])c(N3CCN(S(=O)(=O)c4ccc(C(C)(C)C)cc4)CC3)cc21 | i | 0 | -1 | i | -10 | 54* | 71*
Nc1nonc1N/N=C/c1c(O)ccc2ccccc12 | i | 25* | 0 | i | 13 | 56* | 74*
N#Cc1ccc(NC(=O)Nc2cccc(C#N)c2)cc1 | i | 26* | 24 | i | 35 | 72* | 100*
CC1(C)SC(=S)N(/N=C/c2ccccc2)C1N(O)C(=O)Nc1ccc([N+](=O)[O-])cc1 (stereo unspecified) | . | 14* | 2 | i | 9 | 101* | 98*
Cc1ccc(-c2noc(C3CCCN(C(=O)c4ccc(C(C)(C)C)cc4)C3)n2)o1 (stereo unspecified) | i | -1 | -1 | i | -4 | 61* | 39*
O=C(Nc1ccc2ccccc2c1)c1cn(-c2ccccc2)nc1-c1cccs1 | i | 25* | 16 | i | -41 | 70* | 70*
O=C(N/N=C/c1ccco1)C1CC1c1ccccc1 (stereo unspecified) | i | -1 | -1 | i | 9 | 0 | .
Cc1ccc(C)c(NC(=O)CSc2nnc(-c3n[nH]c4ccccc34)o2)c1 | i | -8 | -1 | i | -9 | 4 | .
CC(C)Cn1c2c(c(=O)[nH]c1=O)C(C(F)(F)F)(C(F)(F)F)N=C(CCC1CCCCC1)N2 | i | -3 | 1 | i | -24 | 27 | .
CCOC(=O)COn1c(-c2cccc(Cl)c2)nc2ccc([N+](=O)[O-])cc21 | i | 6 | 3 | i | -48 | 57* | 81*
O=S(=O)(c1cc(C(F)(F)F)ccc1Cl)N1CCN(c2ncnc3ccccc23)CC1 | i | -2 | 0 | . | -1 | 93* | 105*
O=C(Nc1cccc(Br)c1)Oc1cccc2cccnc12 | . | . | . | . | . | 75* | 102*
CCOC(=O)C1=C(COCCN)NC(C)=C(C(=O)OC)C1c1ccccc1Cl (stereo unspecified) | i | 1 | 0 | i | -2 | 99* | -21 | MPTP swell DR=4*;MPTP cs DR=72*!
Cc1c(C(=O)Nc2nnc(C(F)(F)F)s2)oc2ccccc12 | i | -1 | 39 | i | 33 | 67* | 9 | MPTP swell DR=6.5*;MPTP cs DR=<2.5*
CCOc1ccc(-c2c(C(=O)N/N=C/c3ccc(C)s3)nnn2-c2nonc2N)cc1 | i | -2 | -1 | i | -33 | -2 | .
CC(Nc1ncnc2sccc12)c1ccccc1 (stereo unspecified) | i | 0 | 0 | i | 16 | 84* | 80*
CCN(CC)c1ccc2c(-c3ccc(S(=O)(=O)O)cc3S(=O)(=O)[O-])c3ccc(=[N+](CC)CC)cc-3oc2c1 | i | -437 | 55* | i | -33 | 64* | 1
O=C(NCCN1C(=O)S/C(=C\c2ccc(Cl)c(Cl)c2)C1=O)c1ccc2c(c1)C(=O)N(Cc1ccncc1)C2=O | i | -4 | -2 | i | -16 | 56* | 20*
SMILES | TMEM16A act | GRIN3A LBD mod | CRFBP-R2 agonist | ANO1 block | CRFBP-R2 block | MPTP block | MPTP counter | others
O=C1N=c2ccccc2=C1c1sc(=O)[nH]c1O | i | -16 | -1 | i | 2 | 2 | .
Cc1cccc(C(=O)N2CCN(c3ccc([N+](=O)[O-])c(N4CCOCC4)c3)CC2)c1 | i | -1 | -1 | i | 18 | 0 | .
O=C(NC1CCC(O)CC1)c1ccc(NS(=O)(=O)c2cccc([N+](=O)[O-])c2)cc1 (stereo unspecified) | . | 0 | -1 | . | 3 | -2 | .
CCCNC(=O)CS(=O)(=O)Cc1nc(-c2cccc(OC)c2)oc1C | i | 2 | 4 | i | -3 | -2 | .
CN(C)S(=O)(=O)c1cccc(NC(=S)N/N=C/c2cc(Br)ccc2O)c1 | i | 12* | 10 | i | -3 | 100* | 38*
CCCCc1ccc(NC(=S)NCCc2ccc(F)cc2)cc1 | i | 10 | 0 | i | -17 | 82* | 105*
Clc1cccc(N/N=C(\Cc2nc3ccccc3[nH]2)c2ccccc2)c1 | i | 31* | 2 | i | -27 | 72* | 70*
Cc1cccc(CN2CCN(C3CN(Cc4cn(Cc5ccccc5)nn4)S(=O)(=O)C3)CC2)c1 (stereo unspecified) | . | . | . | . | . | 1 | .
CCCCN1C(=N)N([C@@H](C)CN2CCC[C@H]2CN2C(N)=NC[C@H]2CC(C)C)C[C@H]1Cc1ccccc1 | i | -1 | -1 | . | 17 | 67* | 1 | MPTP swell DR=9*;MPTP cs DR=>80
Cc1ccc(CSc2nccc(-c3c(C)nc4ccccn34)n2)cc1 | i | -1 | 0 | i | -8 | 61* | 13 | MPTP swell DR=i;MPTP cs DR=>80
O=C(Nc1ccc(S(=O)(=O)N2CCOCC2)cc1)c1cc(-c2cc(Cl)ccc2O)n[nH]1 | i | 36* | 3 | i | -6 | 75* | 61*
Cc1ccc(NC(=O)c2ccc(OC(=O)c3ccco3)cc2)cc1 | i | -3 | 0 | i | 19 | 0 | .
CCc1ccc(-c2cc(C)no2)cc1S(=O)(=O)N1CCN(c2ccccc2)CC1 | i | -1 | 1 | i | -7 | -2 | .
